Results taken from PMC4336329 (PLoS ONE, 2015).
Out of some 310,000 compounds screened, about 2,200 (0.71%) showed an effect of 50% or more. The effect is printed as a negative number. The entries come from a sample that favours strong results as a whole.

Each molecule was assayed against human ether-à-go-go-related gene (hERG) potassium channel (human, UniProt Q12809) (assay: primary screen, population patch clamp on CHO cells stably expressing hERG; higher = less effect of the substance).
human ether-à-go-go-related gene (hERG) potassium channel, sequence (Q12809 whole entry, looked up): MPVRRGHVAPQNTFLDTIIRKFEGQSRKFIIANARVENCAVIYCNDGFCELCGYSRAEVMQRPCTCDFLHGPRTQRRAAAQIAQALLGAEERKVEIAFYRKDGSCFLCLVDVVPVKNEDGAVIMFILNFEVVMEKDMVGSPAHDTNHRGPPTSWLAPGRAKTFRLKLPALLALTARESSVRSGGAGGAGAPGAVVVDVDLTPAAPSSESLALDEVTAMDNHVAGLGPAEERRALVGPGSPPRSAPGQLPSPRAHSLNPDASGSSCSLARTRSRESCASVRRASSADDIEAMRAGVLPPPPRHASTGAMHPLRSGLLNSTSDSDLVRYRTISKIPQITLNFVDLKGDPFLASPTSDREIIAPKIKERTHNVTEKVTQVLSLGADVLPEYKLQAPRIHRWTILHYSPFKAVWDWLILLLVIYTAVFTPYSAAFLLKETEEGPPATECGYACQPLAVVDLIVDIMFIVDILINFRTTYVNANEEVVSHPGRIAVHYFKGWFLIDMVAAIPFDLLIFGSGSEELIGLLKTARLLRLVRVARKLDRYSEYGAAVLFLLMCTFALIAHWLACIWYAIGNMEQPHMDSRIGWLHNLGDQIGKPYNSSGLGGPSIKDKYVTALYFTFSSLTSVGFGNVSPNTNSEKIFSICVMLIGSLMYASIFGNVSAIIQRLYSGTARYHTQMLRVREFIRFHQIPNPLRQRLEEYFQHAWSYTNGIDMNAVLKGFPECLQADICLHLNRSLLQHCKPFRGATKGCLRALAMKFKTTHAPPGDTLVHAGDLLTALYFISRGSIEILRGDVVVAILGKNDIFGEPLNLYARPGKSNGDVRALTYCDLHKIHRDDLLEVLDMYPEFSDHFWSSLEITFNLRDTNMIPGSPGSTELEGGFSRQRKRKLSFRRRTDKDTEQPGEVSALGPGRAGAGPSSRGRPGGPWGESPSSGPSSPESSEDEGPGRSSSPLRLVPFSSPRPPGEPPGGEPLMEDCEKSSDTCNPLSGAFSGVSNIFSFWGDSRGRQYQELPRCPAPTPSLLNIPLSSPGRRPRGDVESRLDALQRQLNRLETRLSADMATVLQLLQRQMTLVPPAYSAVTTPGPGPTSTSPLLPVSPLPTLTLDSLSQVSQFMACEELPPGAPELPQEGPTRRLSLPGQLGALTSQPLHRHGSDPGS

In order of rising “hERG current change (%, negative = inhibition) at 1uM” value:
1. OCC1(CCOc2ccccc2)CCN(Cc2ccc(OC(F)F)cc2)CC1  -87.1%
2. Cc1ccc(NC(=O)CCN2CCN(C/C=C/c3ccccc3)CC2)cc1.Cl  -86.3%
3. Cc1cccc(NC(=O)CCN2CCN(C/C=C/c3ccccc3)CC2)c1.Cl  -82.5%
4. COc1cc(CN2CCC(n3nccc3NC(=O)c3ccccc3OC)CC2)ccc1F  -77.6%
5. CCN1CCN(c2c(Cl)cccc2NC(=O)c2ccc([N+](=O)[O-])o2)CC1  -77%
6. COc1ccc(NC(=O)CSc2nc3ccccc3c(=O)n2CCCN2CCC(C)CC2)c(OC)c1  -72.1%
7. CCN1CCN(c2c(Cl)cccc2NC(=O)c2ccco2)CC1  -70.7%
8. OCC1(CCOc2ccccc2)CCN(Cc2cn[nH]c2-c2ccccc2)CC1  -68.3%
9. CCOc1ccccc1CN1CCC(CO)(CCOc2ccccc2)CC1  -66.8%
10. CC1CCN(CCCn2c(SCC(=O)NC3CCCC3)nc3ccccc3c2=O)CC1  -64.8%
11. C=CCOc1ccccc1CN1CCC(CO)(CCOc2ccccc2)CC1  -61.4%
12. CCN1CCN(c2c(Cl)cccc2NC(=O)c2ccc(Br)o2)CC1  -59.3%
13. OCC1(CCOc2ccccc2)CCN(Cc2ccccc2OC(F)F)CC1  -54.4%
14. Cc1ccc(NC(=O)CCN2CCN(C/C=C/c3ccccc3)CC2)cc1C.Cl  -53.2%
15. COC(=O)c1ccc(NC(=O)CCN2CCCCC2)cc1.Cl  -51%
16. OCC1(CCOc2ccccc2)CCN(Cc2cn[nH]c2-c2ccc(F)cc2)CC1  -46.3%
17. O=C(Cc1csc(NC(=O)Nc2cccc(Cl)c2)n1)NCc1cccnc1  -44.2%
18. CC1CCN(CCCn2c(SCC(=O)Nc3ccccc3Cl)nc3ccccc3c2=O)CC1  -34.1%
19. OCC1(CCOc2ccccc2)CCN(Cc2ccc3c(c2)OCCO3)CC1  -31.2%
20. COc1ccc(NC(=O)CSc2nc3ccccc3c(=O)n2CCCN2CCCCC2)c(OC)c1  -27.7%
21. CCC1=Nc2ccccc2NC2=C1C(=O)CCC2.Cl  -18.7%
22. CSc1cccc(NC(=S)N(CCCN2CCCC2)Cc2cccs2)c1  -17.9%
23. Cc1c(C2N3CC4(C)CN2CC(C)(C3)C4=O)c2ccccc2n1C (stereo not drawn)  -15.5%
24. Cc1ccc(NC(=O)N2CCN(C/C=C/c3ccccc3)CC2)cc1  -10.7%
25. COc1ccc(-n2c(SCC(=O)NCc3cccs3)nc3[nH]ncc3c2=O)cc1  -7.44%
26. O=C(Nc1cccc(Cl)c1N1CCCC1)c1ccc(Br)o1  -5.81%
27. CCCCn1nnc(NC(=O)Cc2ccc(Cl)cc2)n1  -4.74%
28. Cc1cc(=O)n2nc(N3CCCC(C(=O)NCCC4=CCCCC4)C3)sc2n1 (stereo not drawn)  -4.44%
29. N#CCC1c2ccccc2CCN1C(=O)Nc1ccc(C(F)(F)F)cc1 (stereo not drawn)  -4.23%
30. CC(C)COC(=O)NC1c2ccccc2Oc2ccccc21  -2.38%
31. COC(=O)c1nnn(-c2nonc2N)c1COc1ccc(C=O)cc1OC  -1.8%
32. OCC1(CCOc2ccccc2)CCN(Cc2cc(Cl)ccc2O)CC1  -0.875%
33. Cc1cc(C)c(CN2CCC(CO)(CCOc3ccccc3)CC2)cc1C  -0.659%
34. Cc1ccc(S(=O)(=O)N2CCCCC2)cc1NC(=O)CN1CC=C(c2ccccc2)CC1  -0.529%
35. Cc1ccc(NC(=O)c2ccncc2)cc1S(=O)(=O)N(C)C  0.0196%
36. COc1cc(/C=N/NC(=S)NCC2CCCO2)cc(OC)c1OC (stereo not drawn)  0.431%
37. O=C(Nc1ccc(Cl)cn1)Nc1ccccc1F  0.928%
38. COc1ccc(NC(=O)CSc2nc3ccccc3c(=O)n2CCCN2CCOCC2)c(OC)c1  1.25%
39. CCC(C)NC(=S)Nc1ccccc1OC (stereo not drawn)  1.64%
40. COC(=O)c1ccc(NC(=O)CCN2CCN(CCC(=O)Nc3ccc(C(=O)OC)cc3)CC2)cc1  1.76%
41. COc1cc(CN2CCC(n3nccc3NC(=O)C3CCOC3)CC2)ccc1F (stereo not drawn)  2.37%
42. O=C(Nc1cccc(Cl)c1N1CCOCC1)c1ccc([N+](=O)[O-])o1  3.63%
43. OCC1(CCOc2ccccc2)CCN(Cc2ccccc2C(F)(F)F)CC1  3.9%
44. O=C(Nc1cccc(Cl)c1N1CCOCC1)c1ccc(Br)o1  4.08%
45. O=C(Nc1cccc(Cl)c1N1CCOCC1)c1ccco1  4.55%
46. Cc1cccc(C(=O)NCCCn2ccnc2)c1C  4.84%
47. O=C1[C@H]2[C@@H](C(=O)N1c1cc(Cl)cc(Cl)c1)[C@]1(C(=O)Nc3ccccc31)N1CCC[C@@H]21  4.86%
48. CCCCn1c(SCC(=O)NC2CCCC2)nc2ccccc2c1=O  4.94%
49. N#Cc1ccc(/C=C/C(=O)c2ccco2)cc1  5.85%
50. O=C(Cc1ccc(NS(=O)(=O)c2cccc(C(F)(F)F)c2)cc1)NCCN1CCOCC1  5.88%
51. CC1CCCC(C)N1CCCNC(=O)CN1C(=O)c2cccnc2Oc2ccc(Cl)cc21 (stereo not drawn)  6.15%
52. Cc1cc(C)n2nc(SCc3ccc(C#N)cc3)nc2n1  6.64%
53. COC(=O)c1ccc(NC(=O)CCN2CCOCC2)cc1  6.71%
54. OCC1(Cc2ccccc2)CCCN(Cc2cn[nH]c2-c2ccccc2)C1 (stereo not drawn)  6.96%
55. Cc1ccc(C)c(CSC2=NCCN2S(=O)(=O)c2ccccc2)c1  7.31%
56. Cc1cc(NC(=O)CCN2CCN(Cc3ccccc3)CC2)ccc1Br.Cl  7.35%
57. CCOC(=O)c1c(C)[nH]c(C)c1S(=O)(=O)NCC1CCN(Cc2ccccc2F)CC1  8.12%
58. Cc1nn(C)cc1CN1CCC(CO)(CCOc2ccccc2)CC1  8.14%
59. COc1ccc(NC2CCCN(C(=O)CSc3ccccc3)C2)cc1 (stereo not drawn)  8.31%
60. COc1ccc(C(=O)NC2CC3CCCC(C2)N3CC(C)C)cc1OC (stereo not drawn)  8.35%
61. O=C(O)c1cccc(NC(=S)NC(=O)c2cncc(Br)c2)c1  8.81%
62. COc1cc(/C=C/C2=CC(C)(C)NC(=S)N2)cc(OC)c1OC  8.95%
63. CCc1ccc(NC(=O)c2noc(C(C)C)c2[N+](=O)[O-])cc1  8.97%
64. CC1CCCCC1NC(=O)COC(=O)c1ccc(N(C)C)cc1 (stereo not drawn)  9.14%
65. OCCNC(=S)NCCc1ccccc1  9.19%
66. COc1cc(CN2CCC(n3nccc3NC(=O)CCCc3ccccc3)CC2)ccc1F  9.25%
67. CCN1CCN(CCC(=O)Nc2cccc(C)c2)CC1.Cl  9.56%
68. CCN(C(=O)CSc1ncnc2c1cnn2-c1ccccc1)C1CCS(=O)(=O)C1 (stereo not drawn)  9.57%
69. O=C(CNC(=O)c1ccc(Br)cc1)NCC(=O)OCC(=O)c1ccccc1  9.69%
70. C/C(=N/NC(=O)c1ccc(O)cc1)c1cccc([N+](=O)[O-])c1  9.78%
71. O=C(Nc1cccc(Cl)c1N1CCCC1)c1ccc([N+](=O)[O-])o1  9.79%
72. CC(C)c1cc(C(=O)N2CCCC(N3CCN(c4ccccc4F)CC3)C2)nc(N)n1 (stereo not drawn)  10.1%
73. CC1=C(C(=O)Nc2ccccc2)C(c2coc3ccccc3c2=O)C2=C(CCCC2=O)N1 (stereo not drawn)  10.3%
74. CC(C)(C)NC(=O)Cn1c(SCC(=O)Nc2nccs2)nc2ccccc21  10.4%
75. Cc1ccc(NC(=O)CCN2CCOCC2)cc1C  11.1%
76. COc1cc2nc(CN3CCOCC3)n(CC(=O)NCC(F)(F)F)c(=O)c2cc1OC  11.5%
77. C/C=C\C(=O)Nc1cccc(C2=NOC3(C2)C[C@@H](C(N)=O)N(C(=O)c2ccccc2)C3)c1 (stereo partly drawn)  11.6%
78. COc1ccccc1S(=O)(=O)CC(O)COc1ccc(F)cc1Cl (stereo not drawn)  12.6%
79. Cc1cccc(NC(=O)CCN2CCN(C)CC2)c1.Cl  14.1%
80. Cc1nc([N+](=O)[O-])cn1CC(=O)Nc1ccc(Cl)cc1  14.3%
81. CC(=O)c1ccc(NC(=O)COC(=O)c2c[nH]c3ccccc23)cc1  14.4%
82. CC1=Nc2cc(C(=O)NCCCN3CCOCC3)ccc2Sc2c(C)ccc(C)c21  14.7%
83. O=C(CSc1nnc(COc2ccccc2)o1)NC1CC2CCC1C2 (stereo not drawn)  14.8%
84. Cc1ccc(NC(=O)CCN2CCN(C)CC2)cc1.Cl  14.9%
85. COCCNC(=S)N(CCN(C)C)Cc1cc2cc3c(cc2[nH]c1=O)OCO3  15.5%
86. O=C(Nc1cccc(Cl)c1N1CCCC1)c1ccco1  16.2%
87. O=S(=O)(c1ccc(=S)[nH]c1)N1CCCCC1  16.8%
88. CCn1c(SCC(N)=O)nnc1-c1ccc(OC)c(OC)c1  19.4%
89. CC(=O)Nc1cc2c3c(c1)CCN3C(=O)CC2  22.9%
90. CC(C)Oc1ccc(N2CC(C(=O)Nc3ccc(N4CCOCC4)cc3)CC2=O)cc1 (stereo not drawn)  24.6%
